{"source": "PubChem BioAssay (EPA / NIEHS)", "note": "Results filed as inconclusive are left out. Some structures have more than one record in an assay (separate samples or runs), and their calls can disagree. Active and inactive are the calls of the source. Rule for the calls, unless noted: active = hit-call score of the fitted dose curve at least 0.9, where 1 is the maximum; inconclusive = response in the unintended direction; inactive = score below 0.9.", "data": [{"test_system": "not listed separately", "test": "STM_H9_CystineISnorm_perc: Stemina devTOX quickPredict H9 human embryonic stem cell (hESC)-based Assay for Cystine (CYSS) Metabolite Biomarker, Normalized (AID 2283713; active = hit-call score of the fitted dose curve at least 0.9, where 1 is the maximum; inactive = score below 0.9)", "method_in_brief": "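UPLC-HRMS read-out: endogenous cystine peak area in spent medium, normalized to isotope-labeled internal standard and to median of 0.1% DMSO controls. Pluripotent H9 cells, 72h exposure, daily medium/compound replenishment; medium from last 24h sampled.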", "values": [{"smiles": "O=C1NS(=O)(=O)c2ccccc21", "outcome": "inactive"}, {"smiles": "CN(Cc1cnc2nc(N)nc(N)c2n1)c1ccc(C(=O)N[C@@H](CCC(=O)O)C(=O)O)cc1", "AC50": "0.0873 µM (active)"}, {"smiles": "CCCCC(CC)C(=O)O", "note": "(stereo not drawn)", "outcome": "inactive"}, {"smiles": "OCC(CO)(CBr)CBr", "outcome": "inactive"}, {"smiles": "O=C(CCCN1CCC(O)(c2ccc(Cl)cc2)CC1)c1ccc(F)cc1", "outcome": "inactive"}, {"smiles": "Cc1[nH]nc2c1N=C(c1ccccc1Cl)c1cc([N+](=O)[O-])ccc1N2", "AC50": "1.62 µM (active)"}]}, {"test_system": "not listed separately", "test": "STM_H9_OrnCyssISnorm_ratio: Stemina devTOX quickPredict H9 human embryonic stem cell (hESC)-based Assay for Ornithine (ORN):Cystine (CYSS) Ratio (AID 2283714)", "method_in_brief": "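UPLC-HRMS of spent media: ORN/CYSS ratio of internal-standard-normalized percentages, DMSO (0.1%) baseline. Pluripotent H9 hESCs, 72h exposure, daily re-dosing with fresh media; last 24h media collected.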", "values": [{"smiles": "Cn1sccc1=O", "AC50": "10.8 µM (active)"}, {"smiles": "O=C1NS(=O)(=O)c2ccccc21", "outcome": "inactive"}, {"smiles": "CN(Cc1cnc2nc(N)nc(N)c2n1)c1ccc(C(=O)N[C@@H](CCC(=O)O)C(=O)O)cc1", "AC50": "0.0863 µM (active)"}, {"smiles": "CC(C)(C)c1ccc(O)c(O)c1", "AC50": "76.2 µM (active)"}, {"smiles": "O=C(c1ccccc1)c1ccccc1", "outcome": "inactive"}, {"smiles": "CCCCC(CC)C(=O)O", "note": "(stereo not drawn)", "outcome": "inactive"}, {"smiles": "CCCCc1oc2ccccc2c1C(=O)c1cc(I)c(OCCN(CC)CC)c(I)c1", "AC50": "5 µM (active)"}, {"smiles": "OCC(CO)(CBr)CBr", "outcome": "inactive"}, {"smiles": "O=C(CCCN1CCC(O)(c2ccc(Cl)cc2)CC1)c1ccc(F)cc1", "outcome": "inactive"}, {"smiles": "CC1=CC(=O)c2ccccc2C1=O", "AC50": "11.8 µM (active)"}, {"smiles": "CN(C)CCOC(c1ccccc1)c1ccccc1", "AC50": "1.55 µM (active)"}, {"smiles": "Cc1[nH]nc2c1N=C(c1ccccc1Cl)c1cc([N+](=O)[O-])ccc1N2", "AC50": "1.85 µM (active)"}, {"smiles": "Oc1c(Cl)cc(Cl)cc1Sc1cc(Cl)cc(Cl)c1O", "outcome": "inactive"}, {"smiles": "C=Cc1ccc(O)c(OC)c1", "AC50": "81 µM (active)"}]}, {"read-out": "not listed separately", "test": "CEETOX_H295R_MTT_cell_viability: Viability Assessment in the CeeTox HT-H295R MTT Assay (AID 2283718; active = hit-call score of the fitted dose curve at least 0.9, where 1 is the maximum; inactive = score below 0.9;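 for AC50: curve fitted both ways so AC50 may mark viability loss or gain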)", "method_in_brief": "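Human H295R adrenal cells, prestimulated 48 h with 10 uM forskolin, were exposed 48 h to chemicals in 0.1% DMSO. Viability was measured in the same wells by MTT (0.5 mg/ml, 4 h, 37 C), absorbance 570/650 nm, as percent of controls.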", "values": [{"smiles": "c1cc[nH]c1", "outcome": "inactive"}, {"smiles": "CCCCCC(C)OC(=O)COc1ccc(Cl)c2cccnc12", "note": "(stereo not drawn)", "outcome": "inactive"}, {"smiles": "CC(C)CCOCCC(C)C", "outcome": "inactive"}, {"smiles": "Clc1ccc(Nc2nnc(Cc3ccncc3)c3ccccc23)cc1", "outcome": "inactive"}, {"smiles": "CC(C)(C)c1ccc(O)c(O)c1", "outcome": "inactive"}, {"smiles": "Oc1cc2ccccc2cc1O", "outcome": "inactive"}, {"smiles": "O=C(NCc1ncc(C(F)(F)F)cc1Cl)c1c(Cl)cccc1Cl", "outcome": "inactive"}, {"smiles": "C/C=C/C(=O)C1=C(C)CCCC1(C)C", "outcome": "inactive"}, {"smiles": "CCCCCc1ccc(O)cc1", "outcome": "inactive"}, {"smiles": "C[C@]12CC[C@@H]3c4ccc(O)cc4CC[C@H]3[C@@H]1C[C@@H](O)[C@@H]2O", "AC50": "91.7 µM (active)"}, {"smiles": "COc1cccc(O)c1", "outcome": "inactive"}, {"smiles": "CC(C)(c1ccc(Oc2ccc(N)cc2)cc1)c1ccc(Oc2ccc(N)cc2)cc1", "outcome": "inactive"}, {"smiles": "O=C(CCCN1CCC(O)(c2ccc(Cl)cc2)CC1)c1ccc(F)cc1", "outcome": "inactive"}, {"smiles": "COc1cc([N+](=O)[O-])ccc1N", "outcome": "inactive"}, {"smiles": "Cc1cccc2c1ccc1ccccc12", "outcome": "inactive"}]}, {"test_system": "not listed separately", "test": "Tanguay_ZF_120hpf_ActivityScore_legacy: (Legacy) Oregon State University Tanguay Lab 120 Hour Post-fertilization zebrafish Assay Score for Activity (AID 2283742);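 for AC50: dechorionated Tropical 5D wild-type zebrafish embryos held singly per well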", "method_in_brief": "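Dechorionated 5D embryos, one per well, static exposure 6–120 hpf, 28C, sealed and dark; final DMSO 0.64% (vol/vol). Brightfield binary scoring of mortality plus 18 endpoints; gain-of-signal fit versus DMSO baseline.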", "values": [{"smiles": "O=C1NS(=O)(=O)c2ccccc21", "outcome": "inactive"}, {"smiles": "CN(Cc1cnc2nc(N)nc(N)c2n1)c1ccc(C(=O)N[C@@H](CCC(=O)O)C(=O)O)cc1", "outcome": "inactive"}, {"smiles": "O=C(c1ccccc1)c1ccccc1", "outcome": "inactive"}, {"smiles": "CCCCC(CC)C(=O)O", "note": "(stereo not drawn)", "outcome": "inactive"}, {"smiles": "CCCCc1oc2ccccc2c1C(=O)c1cc(I)c(OCCN(CC)CC)c(I)c1", "outcome": "inactive"}, {"smiles": "OCC(CO)(CBr)CBr", "outcome": "inactive"}, {"smiles": "O=C(CCCN1CCC(O)(c2ccc(Cl)cc2)CC1)c1ccc(F)cc1", "AC50": "4.09 µM (active)"}, {"smiles": "CN(C)CCOC(c1ccccc1)c1ccccc1", "AC50": "202 µM (active)"}, {"smiles": "Cc1[nH]nc2c1N=C(c1ccccc1Cl)c1cc([N+](=O)[O-])ccc1N2", "outcome": "inactive"}]}, {"molecular_target": "Luciferin 4-monooxygenase (Photinus pyralis) (UniProt P08659)", "sequence (P08659 whole entry, looked up)": "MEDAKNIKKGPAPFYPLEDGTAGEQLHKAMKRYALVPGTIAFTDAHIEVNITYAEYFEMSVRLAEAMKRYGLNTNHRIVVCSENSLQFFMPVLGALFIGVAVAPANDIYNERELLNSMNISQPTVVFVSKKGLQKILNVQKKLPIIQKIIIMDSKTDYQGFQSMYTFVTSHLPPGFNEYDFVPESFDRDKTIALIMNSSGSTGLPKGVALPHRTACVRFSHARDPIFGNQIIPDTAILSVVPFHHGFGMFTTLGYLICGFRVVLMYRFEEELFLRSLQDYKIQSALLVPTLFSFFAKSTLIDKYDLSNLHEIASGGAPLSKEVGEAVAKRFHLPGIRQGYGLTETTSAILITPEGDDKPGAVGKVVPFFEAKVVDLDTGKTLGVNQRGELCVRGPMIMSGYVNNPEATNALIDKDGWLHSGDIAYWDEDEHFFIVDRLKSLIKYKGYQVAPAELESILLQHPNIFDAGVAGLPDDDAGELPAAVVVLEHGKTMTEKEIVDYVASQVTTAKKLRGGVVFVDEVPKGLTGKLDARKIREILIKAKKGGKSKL", "test": "CCTE_Simmons_QuantiLum_inhib_2: CCTE's Firefly Luciferase Inhibition Assay, Simmons Lab (AID 2283767);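 for AC50: potency for inhibitors that lower luciferase luminescence relative to DMSO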", "method_in_brief": "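Cell-free QuantiLum luciferase, 5 ng/well; compounds 5 nM–87.5 uM final, 8 conc, 0.5% DMSO; 30 min, 37C, dark. Detection reagent (150 uM D-luciferin, 147 uM dATP, CoA, DTT, pH 7.8 final) injected per well, kinetic luminescence. Triplicate biological replicates.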", "values": [{"smiles": "CN(Cc1cnc2nc(N)nc(N)c2n1)c1ccc(C(=O)N[C@@H](CCC(=O)O)C(=O)O)cc1", "outcome": "inactive"}, {"smiles": "C[C@]12CC[C@@H]3c4ccc(O)cc4CC[C@H]3[C@@H]1C[C@@H](O)[C@@H]2O", "outcome": "inactive"}, {"smiles": "COc1cc([N+](=O)[O-])ccc1N", "outcome": "inactive"}, {"smiles": "Cc1[nH]nc2c1N=C(c1ccccc1Cl)c1cc([N+](=O)[O-])ccc1N2", "AC50": "44.6 µM (active)"}]}, {"test_system": "not listed separately", "test": "ACEA_AR_agonist_AUC_viability: ACEA Biosciences xCELLigence Real-Time Cell Analysis on Androgen Receptor Agonism for Viability (AID 2283775)", "method_in_brief": "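Viability endpoint from xCELLigence impedance in 22Rv1 prostate cells at 80 h. Eight-point series, 100 uM maximum final.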", "values": [{"smiles": "O=C1NS(=O)(=O)c2ccccc21", "outcome": "inactive"}, {"smiles": "CN(Cc1cnc2nc(N)nc(N)c2n1)c1ccc(C(=O)N[C@@H](CCC(=O)O)C(=O)O)cc1", "AC50": "0.787 µM (active)"}, {"smiles": "CCCCC(CC)C(=O)O", "note": "(stereo not drawn)", "AC50": "4.14 µM (active)", "outcome": "inactive"}, {"smiles": "CCCCc1oc2ccccc2c1C(=O)c1cc(I)c(OCCN(CC)CC)c(I)c1", "AC50": "9.56 µM (active)"}, {"smiles": "OCC(CO)(CBr)CBr", "outcome": "inactive"}, {"smiles": "O=C(CCCN1CCC(O)(c2ccc(Cl)cc2)CC1)c1ccc(F)cc1", "AC50": "63.8 µM (active)"}, {"smiles": "COc1cc([N+](=O)[O-])ccc1N", "outcome": "inactive"}, {"smiles": "CN(C)CCOC(c1ccccc1)c1ccccc1", "outcome": "inactive"}, {"smiles": "Cc1[nH]nc2c1N=C(c1ccccc1Cl)c1cc([N+](=O)[O-])ccc1N2", "AC50": "1.75 µM (active)"}]}]}
